Results as given in PubChem BioAssay AID605 (National Center for Advancing Translational Sciences (NCATS), 2007).
About 35 (0.05%) of roughly 71,000 compounds were called active. Calls come from the whole dose curve; as a rule, active = well fitted curve in the direction sought with a large enough effect; inconclusive = small, poorly fitted or top-dose-only effect, or effect the other way; inactive = flat fitted curve, though single readings scatter. A selection follows.

Biological target: tRNA threonylcarbamoyladenosine biosynthesis protein TsaE (Escherichia coli (strain K12)) (UniProt P0AF67)
Assay: qHTS Assay for Inhibitors of YjeE
Settings: purified YjeE enzyme, qHTS inhibition assay
Procedure: NIH Molecular Libraries Screening Centers Network [MLSCN]
NIH Chemical Genomics Center [NCGC]
Assay Provider: Eric Brown, McMaster University
YjeE is an essential E.coli protein of unknown function that binds adenosine diphosphate (ADP). A complex of YjeE and BODIPY Texas Red-labeled ADP probe (Invitrogen, catalog number A22359) is incubated with library members. Inhibitors of YjeE-ADP binding are detected by a decrease in the fluorescence polarization (FP) of the fluorophore. Purified YjeE was supplied by Chand Mangat and Eric Brown, McMaster University.
NCGC Assay Protocol Summary:
2 uM probe/10 uM YjeE in columns 1, 2, 5-48. Titration of ADP control (from 40 mM, then 1:2) pin-transferred to top half of column 2. Column 1 and bottom half of column 2 are neutral.
Two and a half uL of reagents were dispensed to 1536-well Greiner black plates. Compounds and controls (20 nL) were transferred via Kalypsys PinTool. The plates were incubated for 15 min at room temperature, and then read on ViewLux (Perkin-Elmer) High-throughput CCD imager using BODIPY polarization filter set and 30 seconds exposure time. During dispense, reagent bottle was kept submerged into 4 deg C water bath and all liquid lines were covered with aluminum foil to minimize probe and protein degradation.
Keywords: NIH Roadmap, MLSCN, MLI, MLSMR, qHTS, NCGC, YjeE

Row | SMILES | outcome
1 | CCc1ccc(Nc2ncc3c(n2)CC(c2ccco2)CC3=O)cc1 (stereo not given) | inactive
2 | COc1ccc(CN(C(=O)c2cccs2)c2nccs2)cc1OC | inactive
3 | Cc1ccc(C(=O)CS(C)(=O)=O)cc1 | inactive
4 | CC(C)C(=O)N1CCN(CCN=CC2=C(O)CC(c3ccco3)CC2=O)CC1 (stereo not given) | inactive
5 | COc1cccc(N2CCN(C(=O)C3CCCN(S(=O)(=O)c4cnc[nH]4)C3)CC2)c1 (stereo not given) | inactive
6 | O=C(Nc1c(C(=O)N2CCCCC2)cnn1-c1ccccc1)c1ccco1 | inactive
7 | COc1ncc2nc(-c3ccc(Cl)cc3)c(=O)n(-c3ccccc3)c2n1 | inactive
8 | COc1cc2[nH]c(=S)n(Cc3ccc(C)o3)c(=O)c2cc1OC | inactive
9 | CCC(C)(C)N=C(NC#N)Nc1cccnc1 | inactive
10 | C[C@@H](Nc1nc(-c2ccccc2)nc2c1oc1ccccc12)C(=O)O | inactive
11 | Cc1ccc(N(CC(O)CN2CCCC2)S(=O)(=O)c2ccccc2)cc1 (stereo not given) | inactive
12 | COc1ccc(N2C(=O)CC(N3CCC(C(N)=O)CC3)C2=O)cc1 (stereo not given) | inactive
13 | CCCCCCn1c(CN2CCCC(C)C2)nc2c1c(=O)n(C)c(=O)n2C (stereo not given) | inactive
14 | O=NO | inactive
15 | Cc1ccc(S(=O)(=O)NC(=O)NN2C[C@H]3CCC[C@@H]3C2)cc1 | inactive
16 | CCCn1c(=O)c(-c2ccccc2)c(O)c2ccccc21 | inactive
17 | CC(C)CC1(C(=O)NCc2ccccn2)C=CCN1C(=O)c1ccccc1 (stereo not given) | inactive
18 | COCCOC(=O)C1=C(C)Nc2nc(C)nn2C1c1ccccc1 (stereo not given) | inactive
19 | CCCC(=O)Nc1nnc(CC(=O)OCC)s1 | inactive
20 | O=C(O)[C@@H](S)[C@H](S)C(=O)O | inactive
